Drawing on PubChem BioAssay (NCI), this text covers growth for 10 molecules.

About 83,000 compounds went through this panel and 20% of them were active in at least one assay; those are over-represented in the sample as a whole.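 Testing used 96-well plates and a 48-hour single-concentration exposure. Example: -40 means 40% of the starting cells died.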 Unmarked numbers belong to inactive results. The source made the active and inactive calls. Rule for the calls: active = growth percent below 10; inactive = the rest.

What all share (assay): NCI-60 one-dose screen, 48 h (100 = growth as untreated, 0 = no growth, -100 = all killed)
What all share (conditions): 10 µM unless noted

Assay [1] relates to NCI-H23 lung.
Assay [2] relates to NCI-H226 lung.
The test system of assay [3] is HOP-62 NSCLC.
For assay [4], the system named is NCI-H460 lung.
The subject of assay [5] is HOP-92 NSCLC.
Assay [6] concerns NCI-H522 lung.
Assay [7] relates to A549/ATCC NSCLC.
In assay [8] the test system is 786-0 renal.
Assay [9] has as its system COLO 205 colon.
Assay [10] deals with DU-145 prostate.
Assay [11] deals with K-562 leukemia.
For assay [12], the system named is MALME-3M melanoma.
Assay [13] deals with MDA-MB-231 breast.
Assay [14] concerns RXF 393 renal.
For assay [15], the system named is SF-268 CNS.
Assay [16] concerns SF-295 CNS.
In assay [17] the test system is SF-539 CNS.
Assay [18] deals with UACC-257 melanoma.
Assay [19] deals with M14 melanoma.

Regarding `COc1ccc(/C=C2\Cc3c(Br)cccc3C2=O)c(OC)c1`, the growth was 66% in [1]; 93.7% in [2]; 69.6% in assay [3]; 79.8% in assay [4]; 88.2% in assay [5]; 55.9% in assay [6]. The growth in assay [7] is 68.9%; in assay [8], 93%; in assay [9], 80.3%; in assay [10], 87.4%; in assay [11], 64%; in assay [12] it was 60.2%. For the same molecule, the growth in assay [13] is 58%; in assay [14], 80.9%; in [15] it was 73.6%; in [16], 67.5%; in assay [17], 73.4%; in assay [18] it was 98.2%. Besides, the growth in assay [19] is 47%.

Consider `O=C(Nc1cnc(C(F)(F)F)cn1)c1cc(Cl)ccc1O`, for which the growth in assay [1] was 2.55% (active); in assay [2], 8.55% (active); in [3] it was -4.96% (active); in [4], 4.18% (active); in [5] it was -6.58% (active); in [6] it was -12.6% (active). The growth was 2.57% (active) in assay [7]; 0.361% (active) in [8]; 14.2% in assay [9]; 24.9% in assay [10]; 7.07% (active) in [11]; -18.5% (active) in [12]. Also, the growth was -21.1% (active) in [13]; -1.32% (active) in assay [14]; 18.2% in [15]; 3.19% (active) in [17]; -20.6% (active) in assay [18]; -3.59% (active) in [19].

For the molecule `CCCCn1c(C)nc2cc(Nc3nc(Cl)nc4nc[nH]c34)ccc21`, the growth is 77.9% in assay [1]; 75% in assay [2]; 66% in assay [3]; 84.7% in assay [4]; -1.07% (active) in assay [5]; 78.9% in assay [6]. The growth in assay [7] is 85%; in assay [8] it was 76.4%; in assay [9], 89.7%; in assay [10], 89.6%; in [11], 90.3%; in assay [12], 79.8%. Also, the growth in assay [13] was 75%; in [14], 81.9%; in [15], 92.4%; in assay [16] it was 74.5%; in assay [17] it was 76.3%; in assay [18], 100%. Further, in [19], the growth was 86.8%.

Consider `CC(C)c1ccc(Cn2ccc3c4c(N)nc(NC5CC5)nc4ccc32)cc1`, for which the growth in [1] is -71.3% (active); in [2], -73.3% (active); in assay [3] it was -74.8% (active); in assay [4], -84.2% (active); in assay [5] it was -88.2% (active); in assay [6], -81.8% (active). Besides, the growth in [7] was -80.9% (active); in [8], -91.6% (active); in [9], -78% (active); in assay [10], -89.5% (active); in assay [11], -69.7% (active); in assay [12] it was -91.6% (active). Besides, the growth in assay [13] was -89.6% (active); in assay [14], -90.9% (active); in assay [15], -77.6% (active); in [16], -82.8% (active); in assay [17] it was -91.5% (active); in assay [18] it was -77.8% (active). The growth in assay [19] is -86.2% (active).

For `CC(C)NCCCCCNc1cc(O)cc2cccnc12`, the growth is 45.7% in [1]; 92.1% in [2]; 71.5% in [3]; 105% in assay [4]; -8.76% (active) in assay [5]; 86.5% in [6]. Moreover, the growth in assay [7] is 123%; in assay [8], 70.1%; in [9] it was -36.3% (active); in assay [10], 93.2%; in assay [11], 67.6%; in assay [12], 23.8%. The growth was 26.6% in assay [13]; 74.7% in [14]; 89.2% in assay [15]; 77.4% in assay [16]; 71.5% in assay [17]; 111% in assay [18]. Further, the growth in [19] is 88.2%.

As to `CC1(C)C(N(O)C(=O)Nc2ccc(Cl)cc2)N(c2ccc(Cl)cc2)C(=O)N1CC(=O)N/N=C/C=C/c1ccc([N+](=O)[O-])o1` (centres undefined), the growth in assay [1] was 3.01% (active); in [2] it was 25.8%; in [3], 36.8%; in [4], -13.1% (active); in assay [5], -30.9% (active); in assay [6] it was -88.5% (active). Further, the growth in assay [7] is 6.98% (active); in assay [8], -48.9% (active); in assay [9], -81.3% (active); in [10], 12.5%; in [11], 13.1%; in assay [12], -42.6% (active). In addition, the growth in assay [13] is -48.7% (active); in assay [14], -77.9% (active); in assay [16], 54.9%; in assay [17], -73.3% (active); in assay [18] it was -33.7% (active); in [19] it was -65.6% (active).

As to `CSC1=NC(=Nc2c(C)cccc2C)C2(CCC(C(C)(C)C)CC2)N1c1ccc(Cl)cc1` (centres undefined), the growth is 48.6% in assay [1]; 48.6% in assay [2]; 42% in assay [3]; 16% in assay [4]; 62.7% in assay [5]; 48.2% in assay [6]. The growth in assay [7] was 30.5%; in assay [8], 51.1%; in assay [9], 40.8%; in assay [10] it was 40.3%; in [11] it was 17.7%; in [12], 38.5%. The growth in assay [13] is 61.8%; in assay [14], 38%; in [15], 42.8%; in assay [17], 46.5%; in assay [18] it was 54.1%; in assay [19], 49.5%.

`CCNS(=O)(=O)c1ccc(C)cc1`: the growth was 100% in assay [1]; 103% in assay [2]; 100% in assay [3]; 101% in assay [4]; 69.7% in assay [5]; 114% in assay [6]. Also, the growth in assay [7] is 95.8%; in [8], 110%; in [9] it was 113%; in [10] it was 96.5%; in assay [11], 105%; in assay [12], 104%. In addition, the growth in assay [13] was 113%; in assay [14] it was 113%; in assay [16] it was 104%; in assay [17], 102%; in assay [18], 107%; in assay [19] it was 106%.

As for `O=C(NC1CC1)c1ccc(-c2nc3ccc4[nH]ncc4c3c3c2CCCC3)cc1`, the growth in [1] was 53.3%; in [2], 44.7%; in assay [3], 28.9%; in assay [4], 41.7%; in [5] it was 71.2%; in [6], 18.9%. The growth in [7] was 26.3%; in assay [8], 42.1%; in assay [9], 23.6%; in assay [10], 38.2%; in [11] it was 24.4%; in assay [12], 53.8%. The growth is 45.7% in assay [13]; -9.49% (active) in assay [14]; 35.1% in assay [15]; 31.3% in [17]; 60.2% in [18]; 44.7% in [19].

Take `CCOc1c(C#N)c2c(N)ncnc2n1C1OC(CO)C(O)C1O` (centres undefined): the growth in [1] was 50.6%; in assay [2], 71.8%; in assay [3] it was 76.6%; in assay [4] it was 0.566% (active); in assay [5], 50.1%; in [6], -22.4% (active). In addition, the growth in assay [7] is 8.54% (active); in assay [8] it was 76.1%; in [9] it was 8.97% (active); in [10], -10.5% (active); in assay [11] it was 0.169% (active); in [12], 59.2%. Also, the growth in assay [13] was 87.1%; in assay [15] it was 25.2%; in [16] it was 71.3%; in [17], 62.5%; in [18] it was 83.5%; in [19] it was 35%.
